# Screening data from PubChem.
# An excerpt weighted towards active compounds, which were near 11% of everything screened.
# PI5P4Ka inh: qHTS for Inhibitors of phosphatidylinositol 5-phosphate 4-kinase (PI5P4K). Phosphatidylinositol 5-phosphate 4-kinase type-2 alpha (Homo sapiens), P48426. PI5P4Kalpha enzyme, ADP-Glo luminescence, 60 min; active compounds read low. max response, %. 1.2% of 330,000 active; active = max response of -50% or lower; inconclusive = between -30% and -50%; inactive = -30% or higher; also: value at the top dose of about 77 µM; % is scaled to controls: 0 for no effect and ±100 for the full control effect
#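 qHTS, 1536-well: enzyme/substrate mix, compound by pin tool, 5 microM ATP final; RT 60 min; ADP-Glo reagents 1 (45 min) then 2 (30 min); luminescence.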
# JMJD2A Tudor inh: qHTS Assay for Inhibitors of JMJD2A-Tudor Domain. Lysine-specific demethylase 4A (Homo sapiens), O75164. AlphaScreen JMJD2A-Tudor / H3K4me3 peptide binding. Potency, µM (top dose mostly 114 µM), for inactives: at the highest dose activity change, negative = inhibition, hits mostly inhibitors. 4.4% of 390,000 active. AID 504339, 2011; also: potency is read from the fitted curve at half-maximal effect; % is scaled to controls: 0 for no effect and ±100 for the full control effect; nearly all actives have a fitted effect of over 50% in size
# BAZ2B inh: qHTS Assay for Inhibitors of BAZ2B; AlphaScreen BAZ2B-H3K14Ac peptide displacement; Bromodomain adjacent to zinc finger domain protein 2B (Homo sapiens), Q9UIF8; AID 504333, 2011; 4.4% of 360,000 active; Potency, µM (top dose mostly 114 µM), without a hit: at the highest dose activity change, negative = inhibition, most hits filed as inhibitors; also: potency is read from the fitted curve at half-maximal effect; % is scaled to controls: 0 for no effect and ±100 for the full control effect; nearly all actives have a fitted effect of over 60% in size
#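 Compounds, titrated to a top concentration of 110 uM, were incubated 30 min at room temperature with preformed BAZ2B/acetyl-K14 H3 peptide complex (50 nM each). Proximity signal was measured by AlphaScreen after 20 min with beads.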
# L3MBTL1 block: qHTS Assay for the Inhibitors of L3MBTL1; Potency, µM (series often up to 57.1 µM), inactives show at the top dose activity, negative = inhibition, actives largely listed as inhibitors; 0.66% of 230,000 active; AlphaScreen L3MBTL1–H3K9me1 peptide binding; also: potency is read from the fitted curve at half-maximal effect; % is scaled to controls: 0 for no effect and ±100 for the full control effect; nearly all actives have a fitted effect of over 60% in size
#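 AlphaScreen proximity signal between nickel-chelate acceptor and streptavidin donor beads (final 10 ug/mL) reports binding of 50 nM L3MBTL1 to 75 nM biotin-H3 K9me1 peptide; complex incubated with compounds 30 min at room temperature; cefsulodin titration as control.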
# G9a inh: qHTS Assay for Inhibitors of Histone Lysine Methyltransferase G9a. 8.8% of 350,000 active. AID 504332, 2011. Potency, µM (titrated, usually from 102 µM), without a hit: top-dose activity, negative = inhibition, most hits filed as inhibitors. G9a H3K9 monomethylation, AlphaScreen, 2 h; also: potency is read from the fitted curve at half-maximal effect; % is scaled to controls: 0 for no effect and ±100 for the full control effect; nearly all actives have a fitted effect of over 75% in size
# Target sequence (Q96KQ7 913-1193 limits assumed): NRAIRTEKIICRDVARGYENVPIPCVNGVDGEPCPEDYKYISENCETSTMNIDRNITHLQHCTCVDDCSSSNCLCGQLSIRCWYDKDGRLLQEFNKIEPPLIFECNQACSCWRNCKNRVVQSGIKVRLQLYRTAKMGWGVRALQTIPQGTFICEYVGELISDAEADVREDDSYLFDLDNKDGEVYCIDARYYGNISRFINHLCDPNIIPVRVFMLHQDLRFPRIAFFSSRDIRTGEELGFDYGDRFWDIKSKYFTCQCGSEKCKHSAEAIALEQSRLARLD
#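 AlphaScreen detection with an anti-monomethyl H3K9 antibody quantified product after a 2 h room-temperature reaction containing 500 nM biotinylated H3K9 peptide, 20 µM SAM and 20 nM enzyme, which had been preincubated 15 min with compound.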
# HP1b binding inh: HTS for Inhibitors of HP1-beta Chromodomain Interactions with Methylated Histone Tails. Chromobox protein homolog 1 (Homo sapiens), P83916. AlphaScreen HP1-beta / biotin-H3K9me3 peptide binding. Potency, µM (top dose mostly 114 µM), for the others: at the highest dose activity change, negative = inhibition, hits mostly inhibitors. 0.56% of 390,000 active. AID 540317, 2011; also: potency is read from the fitted curve at half-maximal effect; nearly all actives have a fitted effect of over 70% in size
# Target sequence (P83916 whole entry, looked up): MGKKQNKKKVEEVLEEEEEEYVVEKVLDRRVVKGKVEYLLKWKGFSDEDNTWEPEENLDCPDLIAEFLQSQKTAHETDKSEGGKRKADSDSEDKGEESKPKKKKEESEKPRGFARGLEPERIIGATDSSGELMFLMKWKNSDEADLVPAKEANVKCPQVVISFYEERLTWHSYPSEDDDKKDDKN
#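 Compound inhibition of the preformed complex between 50 nM HP1-beta and 50 nM biotinylated H3K9me3 peptide was read by AlphaScreen. Buffer was PBS pH 7.4 with 0.01% Tween-20. Incubations ran 30 min at room temperature, with 10 ug/mL donor/acceptor beads.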
# Active calls of the source: *; ? = inconclusive; . = no result given; [ ] = remark or other dose. Unless noted, calls follow the shape of the dose curve; as a rule, active = well fitted inhibition curve with a large enough effect; inconclusive = small, poorly fitted or top-dose-only effect; inactive = no such curve, though single readings can be large or run the other way.
SMILES,PI5P4Ka inh,JMJD2A Tudor inh,BAZ2B inh,L3MBTL1 block,G9a inh,HP1b binding inh
O=C1C(=O)N(Cc2cccnc2)C(c2ccc(Br)cc2)/C1=C(\O)c1ccc2c(c1)OCCO2 (centres undefined),-0.6,-13.9%,-13.6%,.,10.2%[59 µM],17.7%
NC(=O)CC(NC(=O)Cc1cccc2ccccc12)c1ccc(NCCCN2CCCC2=O)c([N+](=O)[O-])c1 (centres undefined),-3.5,-29.3%,-34.3%,-5.2%,70.8µM*,28.6%
CN1C(=O)C(Cl)(Cl)C(=O)c2ccccc21,-88.6*,28.2µM*,39.8µM*,-12.6%,1µM*,-13.8%
CC(=O)c1nc(N2C(=O)CC(Cc3cc(C)cc(C)c3)C2=O)sc1C (centres undefined),-11.0,-13.6%,-26.2%,7.0%,44.7µM*,22.3%
C/C(=N\Nc1ccc(Cl)c(C(=O)O)c1)c1ccc2c(c1)OCO2,-22.5,-14.0%,?,?,4.47µM*,37.5%
CN(CCO)c1cc(Sc2nc3ccccc3s2)c2nonc2c1[N+](=O)[O-],.,22.4µM*,-29.9%[57.1 µM],-2.6%,?,?
CCCOc1ccc(C(=O)CCN2CCN(C(=O)OCC)CC2)cc1,-6.9,-22.8%,-26.6%,.,10µM*,18.6%
O=C(NCCSCc1c(F)cccc1Cl)c1ccco1,0.0,-15.5%,-37.8%,-13.6%,-41.3%,21.8%
CC(C)CC(=O)Nc1nc2ccc(S(C)(=O)=O)cc2s1,-27.3,-7.4%,-29.7%,8.4%,50.1µM*,37.4%
Cc1cccc(NC(=O)CS(=O)(=O)c2cccc3nsnc23)c1,.,-4.5%,-2.3%,.,1.0%[59 µM],18.8%[57 µM]
CCOC(=O)C(C(C)C)C(N)Cc1ccc(F)cc1 (centres undefined),-0.2,?,50.1µM*,.,-38.0%,4.3%
CCOc1ccc(NC(=O)CSc2nc(=O)[nH]c3c2CCC3)cc1,.,0.6%,-9.8%,.,-6.1%[59 µM],14.6%
COc1ccc(-n2c(C(C)n3nc(C)c([N+](=O)[O-])c3C)n[nH]c2=S)cc1 (centres undefined),-0.7,12.6µM*,-5.2%,5.9%,6.31µM*,39.9%
OCCNc1nc(N2CCN(Cc3ccccc3)CC2)nc2ccccc12,.,-27.2%,-8.1%,-0.8%,?,-0.4%
CC/C(O)=C(/C#N)c1nnc2n1CCCCC2,.,28.2µM*,79.4µM*,-3.4%,?,21.2%
COC(=O)c1cccc(NS(=O)(=O)c2cccs2)c1C,-1.5,-4.6%,2.2%,.,11.5%[59 µM],7.8%
COc1ccc(Nc2nc(-c3cccc(Cl)c3)c3c(n2)-c2ccccc2OC3)cc1,.,5.6%,7.1%,.,-6.6%[59 µM],34.0%
O=C(/C=C/c1ccc(Br)cc1)NC(=S)NNC(=O)c1ccco1,-52.3*,-15.7%,6.7%,16.1%,?,12.5%
Cc1ccc(C2CCN(C(=O)Nc3ccc(C)c(C)c3)C2)cc1 (centres undefined),.,1.9%,8.3%,.,-3.3%[59 µM],1.5%
CCCS(=O)(=O)c1nc(S(=O)(=O)c2ccc(C)cc2)c(N2CC(C)OC(C)C2)s1 (centres undefined),1.1,-3.4%,-3.3%,.,50.1µM*,53.3%
Cc1ccc(-n2c(=O)c3c(cnn3C)n(CC(=O)Nc3cccc(C)c3)c2=O)cc1,.,-31.7%,-2.1%,.,-3.6%[59 µM],18.7%
CC(=O)c1c2c3c(cccc3n(C)c1=O)C(=O)c1ccccc1-2,-10.8,-26.9%,?,?,17.8µM*,48.0%
Cc1ncc(CO)c(/C=N/NC(=O)c2cc(O)c(O)c(O)c2)c1O,.,.,10µM*,1.58µM*,?,.
C#CCOCCOCCOCCNc1nc(N2CCN(C(=O)[C@H]([C@@H](C)O)n3cc(CCCCN)nn3)CC2)nc(N2CCN(C(=O)[C@H](Cc3ccc(O)cc3)n3cc(CCO)nn3)CC2)n1,2.0,?,?,7.8%,50.1µM*,43.0%
O=[N+]([O-])c1ccc2[nH]c(=S)sc2c1,-75.0*,50.1µM*,.,.,.,?
SMILES,PI5P4Ka inh,JMJD2A Tudor inh,BAZ2B inh,L3MBTL1 block,G9a inh,HP1b binding inh
CCOc1ccc2nc(N/C(N)=N/C(=S)Nc3ccc(C)c(C)c3)nc(C)c2c1,7.2,-19.9%,-8.5%,-9.7%,13.4%,31.9%
CNC(=O)c1[nH]cnc1C(=O)Nc1ccc(OC)cc1,-0.8,-16.9%,79.4µM*,.,.,16.7%
Cc1cccc(-n2cc(C(=O)O)c(=O)cc2C)c1,1.0,44.7µM*,-38.3%,22.0%,22.4µM*,-4.3%
CCOC(=O)Cc1nn2c(=O)cc(C)nc2s1,8.1,-11.5%,79.4µM*,1.5%,3.3%[12.7 µM],6.1%
CCN(CC)CCCN(C(=O)c1ccccc1F)c1nc(-c2ccc(OC)cc2)cs1,-0.3,?,?,-3.9%,.,17.8%
Cc1nn(S(=O)(=O)c2cccc([N+](=O)[O-])c2)c(C)c1Br,-7.1,-24.3%[57.1 µM],?,?,?,-13.0%
Nc1ccc(S(=O)(=O)c2cc(O)c3ccccc3c2O)cc1,-77.9*,44.7µM*,.,.,.,12.6µM*
O=S(=O)(Nc1ccc(NS(=O)(=O)c2ccccc2)c2ccccc12)c1ccccc1,-0.4,.,.,.,.,.
C=CCn1c(CSc2nc3ccccc3s2)nnc1SCC(=O)OCC,.,-19.1%,-0.8%,8.3%,?,17.9%
CS(=O)(=O)N(CC(=O)NCCC1=CCCCC1)C1CCCCC1,2.2,-24.0%,5.7%,-6.3%,11.9%[59 µM],9.1%
O=C1CC(Nc2ccc(N3CCOCC3)cc2)C(=O)N1c1ccccc1F (centres undefined),-12.9,?,4.9%,?,8.91µM*,-5.1%
O=C(NCc1ccc2c(c1)CCN2C(=O)c1ccncc1)c1cccc(Cl)c1,.,-24.7%,-22.1%,.,-3.0%[59 µM],15.1%
CCOc1ccccc1NC(=O)CSc1cn(CC(=O)N2CCCCCC2)c2ccccc12,.,-22.0%,-17.5%,.,-7.4%[59 µM],13.7%
COc1ccc2c(c1O)C(=O)c1ccccc1C2=O,.,.,-24.2%,-0.4%,8.7%[12.7 µM],.
COc1cccc(CNC(=O)CSc2ccc(-c3sc(-c4ccccc4)nc3C)nn2)c1,.,-18.3%,-12.5%,.,-1.0%[59 µM],0.4%
COc1ccc2sc(N(Cc3cccnc3)C(=O)c3ccc4c(c3)OCCO4)nc2c1,.,?,?,.,-4.4%[59 µM],8.8%[57 µM]
Cc1cc(C)cc(C(=O)n2cnnc2N)c1,10.0,-12.1%,9.5%,2.9%[11.4 µM],?,49.4%
O=C1N(Cc2cccnc2)C[C@@H]2C[C@@H](c3ccccc3C#Cc3ccccc3)N3CCC[C@@]123,-1.6,-26.2%,-19.8%,-13.2%,50.1µM*,31.8%
